# Where a name gives a salt, the structure may show the parent alone.
# Legend:
# Settings in all cases: incubation time: 27 h, anaerobic, 37 °C;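 for the amine columns active = adjusted P below 0.05 in both replicates with a change the same way and a mean fold change under 0.8 or over 1.25; inactive = the rest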
# [1] = test system: Clostridium sporogenes DSM 1664; assay: growth (OD595) fold change vs plate DMSO controls (fold change (ratio)); higher = more growth
# In short: (§1)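 The measure reported is growth, taken as fold change against the median of DMSO controls on the same plate. Anaerobic mGAM cultures in 96-well plates (27 h, 37 °C) were read at 595 nm, blank-subtracted, corrected for compound background using 20 µM compound solutions in water, and multiplied by a calibration factor of 5 to give OD. Any fold change above 1.5 became NA, and 2 biological replicates were averaged.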
# Escherichia coli IAI1 [2] = assay: as above
# In short: as §1
# [3] = test system: Klebsiella aerogenes DSM 30053; assay: as above
# In short: as §1
# [4] = test system: Ruminococcus gnavus DSM 108212; assay: as above
# In short: as §1
# [5] = test system: Klebsiella aerogenes DSM 30053; assay: fold change of Histamine concentration vs plate DMSO controls (fold change (ratio)); higher = more amine produced, active = hit call of the paper (significant change in both replicates, either direction)
# In short: (§2)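 Anaerobic mGAM cultures of four gut bacterial strains were grown at 37 °C for 27 h in 80 µL wells, starting at OD 0.1 before 1:1 dilution. Compounds were at 20 µM final (sweeteners 50 µM). Whole cultures were extracted with cold acetonitrile/methanol containing 0.1% formic acid and centrifuged. Amines were quantified by LC–triple-quadrupole MS (dynamic MRM) against external calibration curves and drift-corrected within batch. Each value is the fold change versus plate DMSO controls, averaged over 2 biological replicates.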
# [6] = test system: Clostridium sporogenes DSM 1664; assay: fold change of Tryptamine concentration vs plate DMSO controls (fold change (ratio)); higher = more amine produced, active = hit call of the paper (significant change in both replicates, either direction)
# In short: as §2
# [7] = test system: Ruminococcus gnavus DSM 108212; assay: as above
# In short: as §2
# Escherichia coli IAI1 [8] = assay: fold change of Putrescine concentration vs plate DMSO controls (fold change (ratio)); higher = more amine produced, active = hit call of the paper (significant change in both replicates, either direction)
# In short: as §2
# [9] = test system: Klebsiella aerogenes DSM 30053; assay: as above
# In short: as §2
# Escherichia coli IAI1 [10] = assay: fold change of Cadaverine concentration vs plate DMSO controls (fold change (ratio)); higher = more amine produced, active = hit call of the paper (significant change in both replicates, either direction)
# In short: as §2
# [11] = test system: Klebsiella aerogenes DSM 30053; assay: as above
# In short: as §2
# [12] = test system: Ruminococcus gnavus DSM 108212; assay: fold change of 2-Phenylethylamine concentration vs plate DMSO controls (fold change (ratio)); higher = more amine produced, active = hit call of the paper (significant change in both replicates, either direction)
# In short: as §2
SMILES,growth [1],growth (Escherichia coli IAI1 [2]),growth [3],growth [4],fold change of Histamine concentration [5],fold change of Tryptamine concentration [6],fold change of Tryptamine concentration [7],fold change of Putrescine concentration (Escherichia coli IAI1 [8]),fold change of Putrescine concentration [9],fold change of Cadaverine concentration (Escherichia coli IAI1 [10]),fold change of Cadaverine concentration [11],fold change of 2-Phenylethylamine concentration [12]
NNC(=O)c1ccncc1 [Isoniazid] (20 µM),1.22,1.01,0.936,0.727,1.03 (inactive),1.05 (inactive),0.851 (inactive),1.03 (inactive),0.991 (inactive),1.01 (inactive),0.988 (inactive),0.844 (inactive)
CCc1ccc(CCOc2ccc(CC3SC(=O)NC3=O)cc2)nc1 (stereo not drawn) [Pioglitazone] (20 µM),1.3,0.963,0.988,0.816,1 (inactive),0.918 (inactive),0.977 (inactive),1.02 (inactive),1.01 (inactive),0.968 (inactive),0.998 (inactive),0.904 (inactive)
CCC[C@@H]1C[C@@H](C(=O)N[C@@H]([C@H]2O[C@H](SC)[C@H](O)[C@@H](O)[C@H]2O)[C@H](C)Cl)N(C)C1 [Clindamycin hydrochloride] (20 µM),0.899,0.682,0.934,0.134,1.54 (inactive),0.0905 (active),0.136 (active),0.4 (inactive),0.537 (inactive),0.844 (inactive),0.932 (inactive),0.125 (active)
C#C[C@]1(O)CC[C@H]2[C@@H]3CCc4cc(OC)ccc4[C@H]3CC[C@@]21C [Mestranol] (20 µM),0.992,0.999,1.09,1.14,0.93 (inactive),1.04 (inactive),0.893 (inactive),0.949 (inactive),1.01 (inactive),1.01 (inactive),1.01 (inactive),0.831 (inactive)
CN1CCC(OC(c2ccccc2)c2ccccc2)CC1 [Diphenylpyraline hydrochloride] (20 µM),0.998,0.955,0.989,1.13,1.05 (inactive),1.01 (inactive),0.999 (inactive),1.01 (inactive),0.995 (inactive),0.979 (inactive),0.983 (inactive),1.05 (inactive)
c1ccc2c(c1)ccc1ccccc12 [Phenanthrene] (20 µM),0.976,0.992,0.975,0.96,1 (inactive),1.02 (inactive),1.07 (inactive),0.992 (inactive),0.817 (inactive),0.904 (inactive),1.12 (inactive),1.09 (inactive)
N[C@H](Cc1ccccc1)C(=O)O [D-phenylalanine] (20 µM),1.13,1.02,0.991,0.917,0.946 (inactive),1.1 (inactive),0.973 (inactive),1.06 (inactive),1.02 (inactive),0.961 (inactive),1.01 (inactive),0.968 (inactive)
O=C(CCCCCCC(=O)Nc1ccccc1)NO [Vorinostat] (20 µM),0.808,1.07,0.974,1.04,1.17 (inactive),0.962 (inactive),1.05 (inactive),1.11 (inactive),0.99 (inactive),0.99 (inactive),0.967 (inactive),1.1 (inactive)
O=S(=O)([O-])NC1CCCCC1.[Na+] [Sodium cyclamate] (50 µM),1.01,1.02,0.974,1.03,1.04 (inactive),1.01 (inactive),1.01 (inactive),1.03 (inactive),1.02 (inactive),1.05 (inactive),1 (inactive),1.02 (inactive)
COc1cc(N)cn[n+]1-c1ccccc1 [Amezinium metilsulfate] (20 µM),1.05,1.04,1.08,1.07,0.987 (inactive),1.05 (inactive),1.06 (inactive),0.969 (inactive),0.98 (inactive),1.02 (inactive),0.995 (inactive),1.11 (inactive)
CC1c2cccc(O)c2C(O)=C2C(=O)C3(O)C(O)=C(C(N)=O)C(=O)C(N(C)C)C3C(O)C21 (stereo not drawn) [Doxycycline hydrochloride] (20 µM),0.0027,0.0209,0.241,0.613,0.459 (inactive),0.0313 (active),0.225 (active),0.219 (active),0.659 (active),0.412 (active),0.724 (active),0.288 (active)
CC(=O)OC[C@H]1O[C@@H]([S-])[C@H](OC(C)=O)[C@@H](OC(C)=O)[C@@H]1OC(C)=O.CCP(CC)CC.[Au+] [Auranofin] (20 µM),0.978,1.02,0.951,0.00158,0.65 (active),0.49 (active),0.05 (active),0.925 (inactive),0.89 (inactive),0.996 (inactive),0.972 (inactive),0.0596 (active)
O=C(O)CN(CCN(CC(=O)O)CC(=O)O)CCN(CC(=O)O)CC(=O)O [Pentetic acid] (20 µM),1.27,1.04,1.04,1.05,1.08 (inactive),1.02 (inactive),1.01 (inactive),0.998 (inactive),1.02 (inactive),0.992 (inactive),0.989 (inactive),0.997 (inactive)
O=C1O[C@H]([C@@H](O)CO)C(O)=C1O [Ascorbic acid] (20 µM),1.01,1.03,0.981,0.975,1.08 (inactive),1.05 (inactive),1.06 (inactive),1.01 (inactive),0.978 (inactive),1.03 (inactive),1.04 (inactive),1.03 (inactive)
CC=CC1=C(C(=O)O)N2C(=O)[C@@H](NC(=O)[C@H](N)c3ccc(O)cc3)[C@H]2SC1 [Cefprozil] (20 µM),0.404,1.01,0.983,0.5,1.06 (inactive),0.324 (active),0.637 (inactive),0.914 (inactive),1.02 (inactive),0.955 (inactive),1.02 (inactive),0.843 (inactive)
c1ccc2cc3ccccc3cc2c1 [Anthracene] (20 µM),1.03,1.04,0.993,0.985,1.03 (inactive),1.03 (inactive),1.02 (inactive),1.01 (inactive),0.986 (inactive),0.976 (inactive),1.02 (inactive),0.963 (inactive)
c1ccc(CC2=NCCN2)cc1 [Tolazoline hydrochloride] (20 µM),1.05,1,0.977,0.841,1.07 (inactive),0.962 (inactive),0.996 (inactive),0.996 (inactive),1.02 (inactive),1.06 (inactive),0.99 (inactive),1 (inactive)
CNS(=O)(=O)Cc1ccc2[nH]cc(CCN(C)C)c2c1 [Sumatriptan succinate] (20 µM),1.11,0.977,1.21,0.976,0.809 (inactive),1.05 (inactive),1.01 (inactive),0.895 (inactive),0.992 (inactive),1.03 (inactive),1.03 (inactive),1.06 (inactive)
Cn1nnnc1SCC1=C(C(=O)O)N2C(=O)[C@@H](NC(=O)[C@H](O)c3ccccc3)[C@H]2SC1 [Cefamandole sodium salt] (20 µM),0,0.0343,1.08,0.971,1.04 (inactive),0.0204 (active),0.141 (active),0.968 (inactive),1.02 (inactive),2.1 (active),1.06 (inactive),0.118 (active)
CCC1(C)CC(=O)NC1=O (stereo not drawn) [Ethosuximide] (20 µM),0.953,1,1.07,0.928,0.991 (inactive),1.07 (inactive),0.992 (inactive),1 (inactive),0.995 (inactive),0.995 (inactive),1.03 (inactive),1.02 (inactive)
CNCC(O)c1ccc(OC(=O)C(C)(C)C)c(OC(=O)C(C)(C)C)c1 (stereo not drawn) [Dipivefrin hydrochloride] (20 µM),1.15,1.07,0.982,1.02,1.01 (inactive),1.15 (inactive),1.11 (inactive),1.01 (inactive),0.981 (inactive),0.995 (inactive),0.991 (inactive),1.16 (inactive)
CC(C)(O)c1ccccc1CC[C@@H](SCC1(CC(=O)O)CC1)c1cccc(/C=C/c2ccc3ccc(Cl)cc3n2)c1 [Montelukast] (20 µM),0.909,1,1.02,0.923,1.07 (inactive),0.587 (active),0.851 (inactive),0.994 (inactive),1.05 (inactive),1.03 (inactive),1.01 (inactive),0.842 (inactive)
COc1cc(C(=O)NC2CCCNC2)cc(OC)c1OC (stereo not drawn) [Troxipide] (20 µM),0.822,1.02,0.99,0.845,0.989 (inactive),1.03 (inactive),1.06 (inactive),0.965 (inactive),0.983 (inactive),0.978 (inactive),0.996 (inactive),1.02 (inactive)
CCN(CC)CCOCCOC(=O)C1(c2ccccc2)CCCC1 [Carbetapentane citrate] (20 µM),1.08,1,0.996,0.743,0.992 (inactive),1.02 (inactive),0.995 (inactive),0.958 (inactive),0.996 (inactive),0.988 (inactive),0.993 (inactive),0.979 (inactive)

# Reference: the supplement of paper PMC12494721
